4 molecules from PubChem BioAssay (EPA / NIEHS) can be followed below.

Conditions in all cases: mRNA level, 48 h; actives raise or lower the signal
Read-out in assay [1]: Glutathione S-transferase M3 (GSTM3), GSTM3 (gene 2947)
Kind of assay: LTEA_HepaRG_GSTM3: Life Technologies and Expression Analysis (LTEA) Assay for Glutathione S-transferase M3 (GSTM3) using HepaRG (AID 2283501). The procedure, abridged: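 HepaRG, plated 48 h, then serum-free induction medium; test chemical 48 h, duplicate; 100 uM top, half-log x8, 0.5% DMSO. Read-out: GSTM3 mRNA (TaqMan qRT-PCR, Fluidigm array). Bidirectional fit vs DMSO.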

Read-out in assay [2]: Heat shock 70 kDa protein 1 (HSPA1A), gene 3303
Kind of assay: LTEA_HepaRG_HSPA1A: Life Technologies and Expression Analysis (LTEA) Assay for Heat shock 70 kDa protein 1 (HSPA1A) using HepaRG (AID 2283502). The procedure, abridged: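 Readout is HSPA1A transcript level by microfluidic qRT-PCR, normalized to three housekeeping genes and analysed for gain or loss of signal relative to 0.5% DMSO. Human HepaRG cultures received test chemicals for 48 h at up to 100 uM.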

Read-out in assay [3]: Hypoxia-inducible factor 1-alpha (Homo sapiens) (UniProt Q16665)
Kind of assay: LTEA_HepaRG_HIF1A: Life Technologies and Expression Analysis (LTEA) Assay for Hypoxia-inducible factor 1 (HIF1A) Trancription factor using HepaRG (AID 2283503). The procedure, abridged: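 Differentiated HepaRG cells in serum-free induction medium exposed 48 h, in duplicate, to 8-point half-log series from 100 uM in 0.5% DMSO. HIF1A mRNA measured by TaqMan qRT-PCR, normalized to ACTB/GAPDH/POLR2A, fitted bidirectionally versus DMSO.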

Read-out in assay [4]: 3-Hydroxy-3-Methylglutaryl-CoA Synthase 2 (HMGCS2), HMGCS2 (gene 3158)
Kind of assay: LTEA_HepaRG_HMGCS2: Life Technologies and Expression Analysis (LTEA) Assay for 3-Hydroxy-3-Methylglutaryl-CoA Synthase 2 (HMGCS2) using HepaRG (AID 2283504). The procedure, abridged:
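HepaRG, plated 48 h then switched to serum-free induction media; cmpd 8-pt, max 100 uM, 1/2-log, 0.5% DMSO, n=2, 48 h. HMGCS2 mRNA by Fluidigm TaqMan qRT-PCR, ACTB/GAPDH/POLR2A norm; bidirectional fit vs DMSO.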

Read-out in another assay: HGF (gene 3082)
Kind of assay: LTEA_HepaRG_HGF: Life Technologies and Expression Analysis (LTEA) Assay for Hepatocyte Growth Facto (HGF) using HepaRG (AID 2283505). The procedure, abridged:
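Read-out is HGF transcript level by qRT-PCR, normalized to three housekeeping genes, fitted bidirectionally against 0.5% DMSO vehicle. Human HepaRG cells received test chemicals for 48 h at up to 100 uM.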

Read-out in assay [5]: Insulin Like Growth Factor 1 (IGF1), IGF1 (gene 3479)
Description: LTEA_HepaRG_IGF1: Life Technologies and Expression Analysis (LTEA) Assay for Insulin Like Growth Factor 1 (IGF1) using HepaRG (AID 2283506). Put shortly:
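HepaRG, plated 48 h, then switched to serum-free induction media; test chemical 8-pt half-log from 100 uM (0.5% DMSO), duplicate, 48 h. Lysis in RLT, TaqMan qRT-PCR, norm. ACTB/GAPDH/POLR2A. Bidirectional fit vs DMSO.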

Read-out in assay [6]: Intercellular Adhesion Molecule 1 (ICAM1), ICAM1 (gene 3383)
Description: LTEA_HepaRG_ICAM1: Life Technologies and Expression Analysis (LTEA) Assay for Intercellular Adhesion Molecule 1 (ICAM1) using HepaRG (AID 2283507). Put shortly:
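Readout is qRT-PCR mRNA level, normalized to three housekeeping genes and fitted bidirectionally against 0.5% DMSO vehicle. Human HepaRG cultures received compound for 48 h, top concentration 100 uM with half-log dilutions.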

Read-out in assay [7]: Insulin-like growth factor-binding protein 1 (IGFBP1), IGFBP1 (gene 3484)
Kind of assay: LTEA_HepaRG_IGFBP1: Life Technologies and Expression Analysis (LTEA) Assay for Insulin-like growth factor-binding protein 1 (IGFBP1) using HepaRG (AID 2283508). The procedure, abridged:
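Thawed HepaRG cells are plated for 48 h, switched to serum-free induction medium, then dosed in duplicate for another 48 h (100 uM top, half-log steps). Lysates in RLT go to qRT-PCR, and gain or loss of signal is fitted relative to vehicle.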

Read-out in assay [8]: Interleukin 6 Receptor (IL6R), IL6R (gene 3570)
Kind of assay: LTEA_HepaRG_IL6R: Life Technologies and Expression Analysis (LTEA) Assay for Interleukin 6 Receptor (IL6R) using HepaRG (AID 2283510). The procedure, abridged:
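Readout is IL6R transcript level by TaqMan qRT-PCR, normalized to three housekeeping genes and fitted bidirectionally against 0.5% DMSO controls. Human HepaRG cells received chemicals for 48 h in serum-free induction medium, highest concentration 100 uM.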

Read-out in assay [9]: Potassium channel subfamily K member 1 (KCNK1), KCNK1 (gene 3775)
Description: LTEA_HepaRG_KCNK1: Life Technologies and Expression Analysis (LTEA) Assay for Potassium channel subfamily K member 1 (KCNK1) using HepaRG (AID 2283511). Put shortly: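 Differentiated human HepaRG cells in serum-free induction medium were exposed in duplicate for 48 h to 8 half-log concentrations up to 100 uM in 0.5% DMSO. KCNK1 mRNA was measured by TaqMan qRT-PCR, normalized to ACTB, GAPDH and POLR2A, and fitted bidirectionally versus DMSO.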

Read-out in assay [10]: Keratin 19 (KRT19), KRT19 (gene 3880)
Description: LTEA_HepaRG_KRT19: Life Technologies and Expression Analysis (LTEA) Assay for Keratin 19 (KRT19) using HepaRG (AID 2283512). The procedure, abridged: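 KRT19 transcript levels, measured by Fluidigm qRT-PCR against three housekeeping genes, are fitted for gain or loss of signal relative to DMSO. Human HepaRG cells receive test chemicals (top 100 uM, half-log steps, 0.5% DMSO) for 48 hours.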

Read-out in assay [11]: JUN Transcription Factor, JUN (gene 3725)
Description: LTEA_HepaRG_JUN: Life Technologies and Expression Analysis (LTEA) Assay for JUN Transcription Factor using HepaRG (AID 2283513). Put shortly:
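Cells plated 48 h, medium switched to serum-free induction medium, then dosed 48 h (100 uM top, half-log dilutions, 0.5% DMSO). RNA isolated; JUN measured by qRT-PCR against three housekeeping genes; gain or loss fitted relative to DMSO.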

Read-out in assay [12]: Lipase C (LIPC), LIPC (gene 3990)
Description: LTEA_HepaRG_LIPC: Life Technologies and Expression Analysis (LTEA) Assay for Lipase C (LIPC) using HepaRG (AID 2283514). Put shortly:
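Differentiated human HepaRG cells in serum-free induction medium were exposed in duplicate for 48 h to eight concentrations (top 100 uM, half-log steps, 0.5% DMSO). LIPC mRNA was quantified by TaqMan qRT-PCR, normalized to ACTB, GAPDH and POLR2A, with bidirectional fitting versus DMSO.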

Read-out in assay [13]: Lipoprotein lipase (LPL), LPL (gene 4023)
Kind of assay: LTEA_HepaRG_LPL: Life Technologies and Expression Analysis (LTEA) Assay for Lipoprotein lipase (LPL) using HepaRG (AID 2283515). Put shortly: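 Differentiated human HepaRG cells in serum-free induction medium were exposed in duplicate for 48 h to eight half-log concentrations (top 100 uM) in 0.5% DMSO. LPL mRNA was quantified by TaqMan qRT-PCR, normalized to ACTB, GAPDH and POLR2A.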

Read-out in assay [14]: MicroRNA 122 (MIR122), gene 406906
Kind of assay: LTEA_HepaRG_MIR122: Life Technologies and Expression Analysis (LTEA) Assay for MicroRNA 122 (MIR122) using HepaRG (AID 2283516). Note: the transcript read is the microRNA miR-122. The procedure, abridged:
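HepaRG plated 48 h, switched to serum-free induction medium, then treated in duplicate for 48 h (100 uM top, half-log steps, 0.5% DMSO vehicle). RNA isolated, qRT-PCR performed, concentration-response fitted both directions relative to DMSO.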

Read-out in assay [15]: matrix metalloproteinase-10 (MMP10), MMP10 (gene 4319)
Kind of assay: LTEA_HepaRG_MMP10: Life Technologies and Expression Analysis (LTEA) Assay for matrix metalloproteinase-10 (MMP10) using HepaRG (AID 2283517). The procedure, abridged: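 HepaRG, collagen I, ~100,000 cells/well; serum-free induction medium; 48 h exposure, duplicate, 8-pt half-log to 100 uM, 0.5% DMSO. Readout: TaqMan qRT-PCR, normalized to ACTB/GAPDH/POLR2A; bidirectional fit vs DMSO.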

Read-out in another assay: MYC, MYC (gene 4609)
Kind of assay: LTEA_HepaRG_MYC: Life Technologies and Expression Analysis (LTEA) Assay for MYC using HepaRG (AID 2283518). The procedure, abridged: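 HepaRG, ~100,000 cells/well, collagen I; 48 h plating; serum-free induction medium; 48 h dosing, duplicate, 100 uM top, half-log, 0.5% DMSO; total RNA → qRT-PCR MYC; gain/loss fit vs DMSO.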

Read-out in assay [16]: Paternally Expressed 10 (PEG10), PEG10 (gene 23089)
Kind of assay: LTEA_HepaRG_PEG10: Life Technologies and Expression Analysis (LTEA) Assay for Paternally Expressed 10 (PEG10) using HepaRG (AID 2283520). The procedure, abridged: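 HepaRG, 48 h post-plating → serum-free induction medium → 48 h chemical exposure (duplicate, 8-pt, max 100 uM, half-log, 0.5% DMSO) → lysis in RLT → TaqMan qRT-PCR for PEG10, ACTB/GAPDH/POLR2A normalisation.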

Read-out in assay [17]: Interleukin 6 (IL6), IL6 (gene 3569)
Description: LTEA_HepaRG_IL6: Life Technologies and Expression Analysis (LTEA) Assay for Interleukin 6 (IL6) using HepaRG (AID 2283509). The procedure, abridged: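 Differentiated human HepaRG cells, plated 48 h then switched to serum-free induction medium, were exposed in duplicate for 48 h to eight half-log concentrations up to 100 uM in 0.5% DMSO. IL6 mRNA measured by qRT-PCR, normalized to ACTB/GAPDH/POLR2A.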

Read-out in assay [18]: matrix metalloproteinase-3 (MMP3), MMP3 (gene 4314)
Kind of assay: LTEA_HepaRG_MMP3: Life Technologies and Expression Analysis (LTEA) Assay for matrix metalloproteinase-3 (MMP3) using HepaRG (AID 2283519). The procedure, abridged: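 Differentiated human HepaRG cells, plated 48 h on collagen I, were exposed in duplicate for 48 h in serum-free induction medium to eight half-log concentrations up to 100 uM in 0.5% DMSO. MMP3 mRNA was quantified by TaqMan qRT-PCR, normalised to ACTB, GAPDH and POLR2A.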

Activity calls are given as the source filed them. Rule for the calls: active = hit-call score of the fitted dose curve at least 0.9, where 1 is the maximum; inactive = score below 0.9.

Hypoxia-inducible factor 1-alpha (Homo sapiens), sequence (Q16665 whole entry, looked up): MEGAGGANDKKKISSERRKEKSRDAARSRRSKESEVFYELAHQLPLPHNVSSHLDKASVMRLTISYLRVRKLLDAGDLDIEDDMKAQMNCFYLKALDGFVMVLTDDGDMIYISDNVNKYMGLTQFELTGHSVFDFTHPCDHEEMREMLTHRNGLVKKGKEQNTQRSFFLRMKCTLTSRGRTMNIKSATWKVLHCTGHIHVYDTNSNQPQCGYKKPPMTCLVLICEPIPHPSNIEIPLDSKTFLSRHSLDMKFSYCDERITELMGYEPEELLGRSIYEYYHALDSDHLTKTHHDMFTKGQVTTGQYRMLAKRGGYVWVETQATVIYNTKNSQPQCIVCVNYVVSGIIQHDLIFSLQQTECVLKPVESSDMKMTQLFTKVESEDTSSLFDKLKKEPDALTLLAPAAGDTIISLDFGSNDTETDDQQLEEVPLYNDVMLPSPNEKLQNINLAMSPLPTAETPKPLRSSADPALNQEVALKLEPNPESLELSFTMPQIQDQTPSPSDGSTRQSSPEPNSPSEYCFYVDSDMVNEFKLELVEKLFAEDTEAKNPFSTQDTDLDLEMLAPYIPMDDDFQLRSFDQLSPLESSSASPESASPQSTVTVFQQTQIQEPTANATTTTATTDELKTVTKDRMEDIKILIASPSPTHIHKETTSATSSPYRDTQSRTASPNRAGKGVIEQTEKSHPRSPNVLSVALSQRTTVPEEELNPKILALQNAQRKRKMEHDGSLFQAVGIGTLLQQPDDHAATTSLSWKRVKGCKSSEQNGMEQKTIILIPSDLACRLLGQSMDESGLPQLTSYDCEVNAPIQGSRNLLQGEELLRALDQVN

Turning to `CC(C)(C)OOC(C)(C)CCC(C)(C)OOC(C)(C)C`, the outcome (in [1]; in assay [2]; in [3]; in assay [4]; in the assay with HGF (gene 3082); in assay [5]) was inactive. Besides, the call in assay [6], in assay [7], in assay [8], in assay [9], in assay [10] and in assay [11] was inactive. The outcome was “inactive” in assay [12]; “inactive” in assay [13]; “inactive” in assay [14]; “inactive” in assay [15]; “inactive” with MYC, MYC (gene 4609); “inactive” in [16].

As for `CCOC(=O)[C@]1(c2ccccc2)Oc2ccccc2[C@@H]1N`, the outcome (in assay [1]; in assay [2]; with HGF (gene 3082); in assay [9]; in assay [10]; in [14]) was inactive. Further, the AC50 in [3] is 82.2 µM (active); in assay [4], 77.3 µM (active); in [5], 80.2 µM (active); in assay [7] it was 91.6 µM (active); in assay [17], 84.8 µM (active); in assay [11], 93.6 µM (active). For the same molecule, the AC50 in assay [12] was 77.3 µM (active); in assay [13] it was 50 µM (active); in [15], 92.9 µM (active); with MYC, MYC (gene 4609), 89.5 µM (active); in assay [18], 72.8 µM (active); in assay [16], 62.5 µM (active).

`O=Cc1ccco1`: the call (in assay [1]; in [2]; in assay [3]; in assay [4]; with HGF (gene 3082); in assay [5]) was inactive. The call in assay [6], in assay [7], in [9], in [10], in assay [11] and in assay [12] was inactive. Besides, the outcome in assay [13] is “inactive”; in assay [14] it was “inactive”; in assay [15] it was “inactive”; with MYC, MYC (gene 4609), “inactive”; in assay [16], “inactive”.

`O=C(N[C@H](c1ccccc1)[C@@H]1CN2CCC1CC2)c1c(Cl)ccc(C(F)(F)F)c1Cl`: the molecule was called inactive (in [1]; in [3]; in the assay with HGF (gene 3082); in [12]). For the same molecule, the AC50 in assay [2] is 73.8 µM (active); in [4], 72.8 µM (active); in [5], 46.2 µM (active); in assay [6], 66.6 µM (active); in [7] it was 34.8 µM (active); in [9] it was 59.7 µM (active). Moreover, the AC50 in assay [10] is 12 µM (active); in assay [11] it was 82.4 µM (active); in [13] it was 11.1 µM (active); in assay [14] it was 46.2 µM (active); in assay [15], 69.4 µM (active); with MYC, MYC (gene 4609), 68.4 µM (active). Further, the AC50 in assay [16] is 26.8 µM (active).

For orientation: AC50 means the concentration giving half of the maximal activity seen.
